Bioassay records as filed in PubChem BioAssay.
Shown are actives, neighbours in structure and some others; about 4% of the full set was active somewhere.
TWEAK-Fn14 inh: inhibitors of TWEAK-Fn14 interaction signaling. TWEAK-stimulated Fn14 reporter cells, luciferase luminescence, 8 h. inhibition, % at 10 µM. hit rate 2% among 360,000. AID 1159606; in the data active = inhibition above about 50%
Peg3 promoter: inhibitors of Peg3 promoter; HeLa PEG-Prom luciferase reporter, luminescence, overnight; inhibition, % at 20 µM; hit rate 1.7% among 360,000; AID 588405;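 active = inhibition of at least 50% at 20 µM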
CF NFkB block: blocks PAF-induced NF-kB reporter in cystic fibrosis cells. inhibition, % at 5 µM. hit rate 0.86% among 360,000. AID 588850. KKLEB NF-kB-GFP reporter, GFP fluorescence overnight;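 active = at least 50% inhibition at 5 µM, scaled per plate between neutral and stimulator controls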;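 also: PAF is a Pseudomonas aeruginosa culture filtrate used as stimulus; plate controls were PAF-stimulated DMSO wells for no effect and unstimulated DMSO wells for full effect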
HIF-2a block: blocks HIF-2a reporter activity. 786-0 RCC cells HIF-2a reporter, luciferase luminescence, overnight. inhibition, % at 18.8 µM. hit rate 0.72% among 360,000. AID 624352;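 active = inhibition of the luminescence signal of 40% or more relative to plate controls, in a single-dose primary screen at 18.75 µM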
KKLEB tox: CF airway cell cytotoxicity counter-screen; KKLEB CF airway cells viability, ATPlite luminescence, overnight; stronger effect = lower value; cells stimulated with P. aeruginosa culture filtrate; hit rate 0.36% among 360,000; activity change (cytotoxicity), % at 5 µM;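 active = corrected activity change at or below -50% at 5 µM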
TROY signal inh: inhibitors of TROY-dependent NF-kB signaling; inhibition, % at 10 µM; Q293 LMP1-TROYcd NF-kB luciferase reporter, 4 h; hit rate 0.98% among 360,000; AID 1347056;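 active = compounds whose plate-normalised and pattern-corrected inhibition of the luciferase reporter signal at the single screening dose is 50% or more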
* hit, by the source's call.

SMILES | TWEAK-Fn14 inh | Peg3 promoter | CF NFkB block | HIF-2a block | KKLEB tox | TROY signal inh
COCCn1c(C)cc(C(=O)COC(=O)C23CC4CC(CC(O)(C4)C2)C3)c1C | 76* | -87 | 21 | -48 | -2 | 65*
COc1cc(/C=N/Nc2nc(Nc3ccc(C)cc3)nc(-n3nc(C)cc3C)n2)cc(OC)c1OC | 43 | 48 | 48 | -3 | 7 | -20
CC1CCc2c(sc3ncn(CC(=O)N=Nc4c(O)[nH]c5ccccc45)c(=O)c23)C1 (configuration not stated) | -1 | 39 | -1 | 21 | 14 | -10
CCc1ccc(/C=C2/SC(=S)N(CCCC(=O)Nc3ccccc3C(=O)O)C2=O)cc1 | 33 | 34 | 12 | 12 | 4 | 75*
COC(=O)C1=C(C)N(Cc2ccc(C)cc2)C(=O)/C1=C\c1cc(OC)c(OC)c(OC)c1 | 43 | -17 | 23 | 51* | -1 | 21
OCCNc1nc(Cl)nc(NCc2ccco2)n1 | 20 | 11 | 28 | 0 | -13 | -16
CC(NC(=O)CSc1nc2ccc(N)cc2s1)c1ccccc1 (configuration not stated) | 21 | 0 | -4 | -22 | -8 | 52*
Cc1ccc(S(=O)(=O)Nc2ccccc2-c2ccccc2NS(=O)(=O)c2ccc(C)cc2)cc1 | -1 | 33 | 31 | 13 | 14 | 52*
CC1=NN(c2cccc(C(=O)O)c2)C(=O)/C1=C\C=C\c1ccco1 | -7 | -36 | 6 | -18 | 2 | -38
O=S(=O)(Nc1ccc(-n2cccc2)cc1)c1ccc(F)cc1 | 9 | 0 | 4 | 8 | 0 | 24
COCCn1c(=NC(=O)c2ccc(S(=O)(=O)N3CCc4ccccc4C3)cc2)sc2cc(OC)ccc21 | -15 | 12 | 55* | 10 | -69* | 5
CC1(C)Oc2ccc(NC(=O)C3COc4ccccc4O3)cc2O1 (configuration not stated) | 42 | -101 | -24 | -116 | 1 | 54*
O=c1[nH]nc(Br)c(=O)n1C(c1ccccc1)c1ccccc1 | -6 | 30 | 6 | 15 | 11 | 7
Cc1ccc(C(=O)Nc2cccc(C(F)(F)F)c2)cc1NC(=O)c1nccn1C | -49 | 4 | 19 | -9 | 3 | -7
COc1ccc(C(=O)O/N=C(\N)c2ccccc2)cc1 | 82* | 31 | -8 | -189 | 5 | 42
Cc1nc(SCC(=O)Nc2c(C)n(C)n(-c3ccccc3)c2=O)nc(C)c1C | 11 | 17 | -2 | 13 | 0 | -11
COc1ccc(S(=O)(=O)c2c(O)c3ccc(C(=O)Nc4ccc(F)cc4)cc3[nH]c2=O)cc1 | -5 | 3 | 19 | -4 | -16 | 9
CCc1ccc(NCc2nc3ccccc3c(=O)[nH]2)cc1 | 30 | -200 | -20 | -212 | 5 | 67*
O=C(CSc1nnc(-c2ccccc2F)n1C1CC1)N1CCCC1 | -4 | -2 | 0 | 3 | 4 | -6
O=C(Nc1nc(-c2ccccc2)cs1)c1ccc(N2CCOCC2)c([N+](=O)[O-])c1 | 106* | 67* | 8 | -15 | -17 | 83*
Cc1cccc(NC(=O)CSCC(=O)Nc2cc(S(=O)(=O)N3CCOCC3)ccc2N2CCCC2)c1 | -1 | 1 | -12 | 10 | -5 | 26
COc1cc2nc(NC(=O)c3ccc(F)cc3Cl)sc(=O)c2cc1OC | 64* | 17 | 9 | 0 | -14 | -4
COc1ccc(C2C(C(=O)c3ccccc3)=C(C)Nc3nc4ccccc4n32)c(OC)c1 (configuration not stated) | 76* | 8 | 5 | -3 | -6 | 53*
C[C@H](CO)N1C[C@H](C)[C@@H](CN(C)C(=O)Nc2ccc(C(F)(F)F)cc2)Oc2c(NC(=O)Nc3ccc(C(F)(F)F)cc3)cccc2C1=O | 11 | 56* | 5 | 8 | -20 | 14
COc1cc(-c2cc(NC=O)c3ncc(-c4cccc(C(F)(F)F)c4)n3c2)cc(OC)c1OC | -5 | 52* | -9 | -17 | -4 | 2
Cc1noc(C)c1C(=O)N1CCCC(C(=O)c2ccc(Cl)cc2)C1 (configuration not stated) | 6 | 16 | 18 | 24 | -13 | -14
COc1ccc(-c2cc(C(=O)O)c(C)o2)cc1OC | 98* | 30 | -12 | 12 | 4 | 59*
COc1ccc(-c2[nH]ncc2CN(C)CCCN2CCOCC2)cc1F | -1 | 6 | -7 | 9 | 18 | -13
Cc1ccc(S(=O)(=O)N2[C@@H](c3ccc(Br)cc3)C(C(=O)O)=CC[C@H]2c2ccc(C(C)C)cc2)cc1 | 21 | 25 | 48 | 2 | 6 | 70*
